PubChem BioAssay AID602452 (National Center for Advancing Translational Sciences (NCATS), 2012)
Calls of active or inactive are those of the source. No rule for the calls is given here.

Test: qHTS Assay for Inhibitors of Influenza NS1 Protein Function: SAR Using NS1 and pYES strains
Conditions: yeast NS1-expressing strain growth, OD at 60 h; stronger effect = higher value
Text: Influenza is a world-wide public health problem and emerging forms of the virus have the potential to cause a pandemic of equal or greater magnitude to the outbreaks recorded in 1918, 1957 or 1968. Vaccine development is proceeding and there also exist two classes of anti-influenza compounds. However these therapeutic modalities are neither fully effective nor widely enough available to fulfill global needs. In addition their potential usefulness against newly emergent strains is not known. Efforts are needed to develop novel agents against influenza virus, including broad-spectrum agents. Identification of small molecules that inhibit NS1 function either directly or by interfering with specific cellular pathways may be a key to increasing our defense against the virus.
We have miniaturized and optimized a cell based assay in which NS1 from influenza A is expressed in the budding yeast S. cerevisiae. NS1 is a multi-functional protein that counters the host innate immune response and facilitates viral versus cellular gene expression. Expression of NS1 causes a pronounced slow growth phenotype in yeast due to its intrinsic molecular activities. Small molecules that suppress the slow growth phenotype can be identified by a straightforward growth recovery assay using optical density (OD) as the measurement. The same yeast strain not expressing NS1 was used as positive control in the yeast growth recovery assay.
Hits resulting from the primary screen and other follow-up screens, were tested using the same yeast strain that was used in the primary assay (NS1) but as control, were compared to a strain that lacks NS1 (pYES).
NIH Chemical Genomics Center [NCGC]
NIH Molecular Libraries Probe Centers Network [MLPCN]
Assay Submitter (PI): Daniel Engel, University of Virgina
Strain 9526-6-2 (MATa his3Delta1 leu2Delta0 lys2Delta0 ura3Delta0 pdr1::KanMX4 pdr3::KanMX4) was a gift from Dan Burke. It was derived by tetrad dissection from two parent strains that had been modified by one step gene replacements. The pdr1::KanMX4 was constructed in BY4741 (MATa his3Delta1 leu2Delta0 met15Delta0 ura3Delta0) and the pdr3::KanMX4 was constructed in BY4742 (MATalpha his3Delta1 leu2Delta0 met15Delta0 ura3Delta0). PCR-mediated one-step gene replacements, matings and tetrad dissections were performed as described previously.[i] The strain 9526-6-2/pYES-NS1 was generated by transformation of 9526-6-2 with the plasmid pYES-NS1 and maintained on synthetic complete medium (SC) lacking uracil. For growth experiments and library screening, a single transformed colony was grown overnight, and the cell number was determined by using a Coulter counter (Beckman Coulter Corp.). The cells were diluted to 5 x 10^5 cells/mL in SC lacking uracil and containing raffinose and 2% galactose. A portion of this culture was added to preplated test compounds such that the final dimethyl sulfoxide (DMSO) concentration was 1%. Optical density readings at 600 nm (OD600) were taken using a Thermomax microplate reader (Molecular Devices).

SMILES	OD (growth)
COc1cc(-c2ccnc3c2c(C)nn3-c2cccc(C(F)(F)F)c2)ccc1O	0.366 (active)
Cc1nn(-c2ccc(Cl)cc2)c2nc(N)c(C#N)c(-c3ccc(O)c(O)c3)c12	0.384 (active)
COc1cc(-c2c(C#N)c(N)nc3c2c(C)nn3-c2ccc(F)cc2)ccc1O	0.396 (active)
COc1cc(-c2ccnc3c2c(C)nn3-c2ccc(C(F)(F)F)cc2)ccc1O	0.46 (active)
Cc1ccc(-n2nc(C)c3c(-c4ccc(O)c(O)c4)c(C#N)c(N)nc32)cc1C	0.515 (active)

Same assay, conditions: yeast NS1-expressing strain growth, OD at 60 h; measured here: pYES control strain growth; stronger effect = higher value

SMILES	OD (growth)
COc1cc(-c2ccnc3c2c(C)nn3-c2cccc(C(F)(F)F)c2)ccc1O	0.551
Cc1nn(-c2ccc(Cl)cc2)c2nc(N)c(C#N)c(-c3ccc(O)c(O)c3)c12	0.572
COc1cc(-c2c(C#N)c(N)nc3c2c(C)nn3-c2ccc(F)cc2)ccc1O	0.591
COc1cc(-c2ccnc3c2c(C)nn3-c2ccc(C(F)(F)F)cc2)ccc1O	0.56
Cc1ccc(-n2nc(C)c3c(-c4ccc(O)c(O)c4)c(C#N)c(N)nc32)cc1C	0.536
